# Measurements from PubChem BioAssay (NCI).
# Where “and” joins values, the source holds several entries; their conditions need not be identical. Equal values may be shown once. This is part of a sample that, as a whole, favours compounds with a hit. Of some 83,000 tested, about 20% had one in any assay.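 Values shown are percent growth following 48 h exposure of cells in 96-well plates to a single concentration of compound; below 10 was considered active.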 More than one record can exist for a structure, and the calls need not agree. Calls of active or inactive are those of the source.
# Key:
# Experiment in all cases: NCI-60 one-dose screen, 48 h (100 = growth as untreated, 0 = no growth, -100 = all killed)
# Details in all cases: 10 µM unless noted
# SR leukemia = tested on: SR leukemia
# RPMI-8226 leukemia = tested on: RPMI-8226 leukemia
# OVCAR-8 ovarian = tested on: OVCAR-8 ovarian
# OVCAR-5 ovarian = tested on: OVCAR-5 ovarian
# OVCAR-4 ovarian = tested on: OVCAR-4 ovarian
# SK-OV-3 ovarian = tested on: SK-OV-3 ovarian
# IGROV1 ovarian = tested on: IGROV1 ovarian
# OVCAR-3 ovarian = tested on: OVCAR-3 ovarian
# HS 578T breast = tested on: HS 578T breast
# NCI/ADR-RES ovarian = tested on: NCI/ADR-RES ovarian
Structure (SMILES),growth (SR leukemia),growth (RPMI-8226 leukemia),growth (OVCAR-8 ovarian),growth (OVCAR-5 ovarian),growth (OVCAR-4 ovarian),growth (SK-OV-3 ovarian),growth (IGROV1 ovarian),growth (OVCAR-3 ovarian),growth (HS 578T breast),growth (NCI/ADR-RES ovarian)
Clc1ccc(-n2ncc3c(NCCCN4CCOCC4)ncnc32)cc1,88.9% (inactive),93.7% (inactive),100% (inactive),92.2% (inactive),102% (inactive),93.1% (inactive),103% (inactive),105% (inactive),91.5% (inactive),86.8% (inactive)
CCCCN(CCCC)CCCCCCCCCCO,81% (inactive),133% (inactive),107% (inactive),97.3% (inactive),93.4% (inactive),109% (inactive),94% (inactive),104% (inactive),105% (inactive),103% (inactive)
O=C(c1ccccc1)C(Br)[N+](=O)[O-] (stereo not given),5.17% (active),75.9% (inactive),83.9% (inactive),96.4% (inactive),104% (inactive),79.9% (inactive),103% (inactive),101% (inactive),91.3% (inactive),101% (inactive)
CCOC(=O)c1cc(CC)sc1NC(=O)CC(C)=O,35.1% (inactive),37.4% (inactive),43% (inactive),96.7% (inactive),43.3% (inactive),84.6% (inactive),59.7% (inactive),65.3% (inactive),49.9% (inactive),40% (inactive)
Oc1c(Cl)cc(Cl)cc1C(c1cc(Cl)cc(Cl)c1O)C(Cl)(Cl)Cl,9.73% (active),-9.94% (active),-0.45% (active),1.83% (active),20.4% (inactive),-16.7% (active),-15.7% (active),-7.63% (active),-11.5% (active),-15.7% (active)
CCCCCCCCCCCCCCCCCC1=NCCCN1CCO,95.6% (inactive),103% (inactive),101% (inactive),98.5% (inactive),112% (inactive),97.6% (inactive),105% (inactive),114% (inactive),101% (inactive),105% (inactive)
O=C(O)c1ccc2c(c1)C(=O)c1ccccc1C2=O,86.4% (inactive),102% (inactive),98.9% (inactive),101% (inactive),96.7% (inactive),98.8% (inactive),116% (inactive),99.3% (inactive),95.6% (inactive),105% (inactive)
OC(c1cc(-c2ccc(C(F)(F)F)cc2)nc(C(F)(F)F)c1)C1CCCCN1 (stereo not given),-37.6% (active) and -57.5% (active) and -38.9% (active),-35.4% (active) and -61.4% (active) and -21% (active),-57.7% (active) and -54.5% (active) and -34.4% (active),30.4% (inactive) and -33.3% (active) and 61% (inactive),-6.94% (active) and -29.6% (active) and 39.1% (inactive),24.4% (inactive) and 39.9% (inactive) and 86.2% (inactive),-25.6% (active) and -92.4% (active) and 30.5% (inactive),-70.3% (active) and -68.3% (active) and 8.69% (active),-3.8% (active) and -53.8% (active) and 48.9% (inactive),-31.5% (active) and -50% (active) and 25% (inactive)
CCCN(CCC)C(=O)c1ccc(C)cc1,95% (inactive),93.3% (inactive),103% (inactive),95.3% (inactive),110% (inactive),94.9% (inactive),106% (inactive),109% (inactive),84.1% (inactive),100% (inactive)
S=C(SSC(=S)N1CCOCC1)N1CCOCC1,31.4% (inactive),76.9% (inactive),96.8% (inactive),106% (inactive),65.7% (inactive),102% (inactive),29.1% (inactive),74.6% (inactive),97.7% (inactive),106% (inactive)
CC1=CC(=O)C=CC1(C)C(Cl)(Cl)Cl (stereo not given),94.2% (inactive),104% (inactive),90.3% (inactive),101% (inactive),114% (inactive),94.3% (inactive),100% (inactive),116% (inactive),93.1% (inactive),102% (inactive)
OC(Cc1cc(CC(O)(C(F)(F)F)C(F)(F)F)nc(CC(O)(C(F)(F)F)C(F)(F)F)c1)(C(F)(F)F)C(F)(F)F,4.85% (active),-7.53% (active),9.71% (active),16.1% (inactive),6.38% (active),-16.8% (active),20.4% (inactive),-3.61% (active),5.53% (active),3.76% (active)
CCOC(=O)NC(/C=C/c1ccccc1)NC(=O)OCC,103% (inactive),101% (inactive),108% (inactive),108% (inactive),109% (inactive),90.3% (inactive),106% (inactive),107% (inactive),103% (inactive),109% (inactive)
CC(=O)OC1CC2CCC1(C)C2(C)C (stereo not given),97.6% (inactive),108% (inactive),98.9% (inactive),94.9% (inactive),113% (inactive),111% (inactive),106% (inactive),103% (inactive),103% (inactive),108% (inactive)
O=[N+]([O-])c1ccc(C(Br)c2ccc([N+](=O)[O-])cc2)cc1,7.81% (active),66.1% (inactive),63.2% (inactive),124% (inactive),64.3% (inactive),97.3% (inactive),-53.2% (active),110% (inactive),107% (inactive),91.5% (inactive)
OCCOSCCO,90.1% (inactive),133% (inactive),106% (inactive),99.5% (inactive),102% (inactive),117% (inactive),112% (inactive),120% (inactive),115% (inactive),113% (inactive)
Oc1ccc2ccccc2c1N=Nc1nccs1,-10% (active),2.25% (active),14.9% (inactive),45.3% (inactive),16.2% (inactive),51.6% (inactive),184% (inactive),1.47% (active),213% (inactive),-22.6% (active)
O=[N+]([O-])c1ccc(C2N(Cc3ccc(Cl)cc3)CCN2Cc2ccc(Cl)cc2)cc1,64.8% (inactive),83.9% (inactive),91% (inactive),89.6% (inactive),102% (inactive),90.1% (inactive),85.9% (inactive),91.3% (inactive),102% (inactive),87.6% (inactive)
Oc1ccc(Nc2ccc3ccccc3c2)cc1,50.4% (inactive),58.6% (inactive),59.8% (inactive),71.5% (inactive),60.2% (inactive),89.3% (inactive),58.1% (inactive),69.8% (inactive),87.6% (inactive),41.8% (inactive)
CCNc1nnnn1CC,108% (inactive),107% (inactive),113% (inactive),115% (inactive),110% (inactive),109% (inactive),115% (inactive),109% (inactive),102% (inactive),110% (inactive)
O=C(/C(Cl)=N/O)c1ccc(-c2ccccc2)cc1,-24% (active),85.2% (inactive),97.8% (inactive),109% (inactive),112% (inactive),99.5% (inactive),71.8% (inactive),72.3% (inactive),110% (inactive),99.9% (inactive)
Cc1c(O)ccc(SC#N)c1C,105% (inactive),96.6% (inactive),102% (inactive),97.3% (inactive),107% (inactive),108% (inactive),110% (inactive),90.8% (inactive),124% (inactive),106% (inactive)
CN=C(N)N/N=C(\c1ccccc1)c1ccc(Br)cc1,-15.2% (active),27.5% (inactive),1.03% (active),32.4% (inactive),42.1% (inactive),-1.99% (active),-7.13% (active),2.68% (active),18.4% (inactive),9% (active)
C[n+]1ccccc1C[n+]1ccccc1,88.6% (inactive),108% (inactive),95.9% (inactive),113% (inactive),113% (inactive),109% (inactive),130% (inactive),123% (inactive),121% (inactive),113% (inactive)
O=C1C=CC(=O)N1c1cc(Cl)c(Cl)cc1Cl,81.5% (inactive),99.8% (inactive),102% (inactive),117% (inactive),98.8% (inactive),91.6% (inactive),93.7% (inactive),111% (inactive),137% (inactive),104% (inactive)
